Here are results for 40 molecules from PubChem BioAssay (Tox21).

Results filed as inconclusive are left out. Unmarked numbers belong to inactive results. Active and inactive are the calls of the source. Calls follow the shape of the dose curve; as a rule, active = well fitted activation curve with a large enough effect in the signal ratio in the repeat runs (not every such curve was filed as active); inconclusive = weak or mixed curves, or effect the other way; inactive = flat fitted curve, though single readings scatter; the % refers to the signal ratio.
% is scaled to controls: 0 for no effect and ±100 for the full control effect; potency is read from the fitted curve at half-maximal effect.

A short description of the experiment: qHTS assay to identify small molecule agonists of the endoplasmic reticulum stress response signaling pathway (AID 1159516). The note with it: ESRE-bla HeLa, ER stress beta-lactamase reporter, 5 h; series mostly up to 61 µM; activation: at the top concentration. From the text:
National Center for Advancing Translational Sciences [NCATS]
NIH Chemical Genomics Center [NCGC]
U.S. Environmental Protection Agency [EPA]
National Institutes of Environmental Health Sciences [NIEHS]
National Toxicology Program [NTP]
U.S. Food and Drug Administration [FDA]
Endoplasmic Reticulum (ER) plays an important role in cellular signaling, protein folding/maturation, stress response, lipid biosynthesis, calcium storage and release etc. Under stress conditions, proteins in ER misfold or unfold, and leading to the expression of ER stress responsive genes. ER stress has been associated with a variety of pathophysiological conditions such as cancer, inflammation, neurodegenerative diseases, diabetes, ischemic heart disease etc. To identify the compounds that induce ER stress response, an ER stress reporter cell line, CellSensor ESRE-bla HeLa (Life Technologies, Carlsbad, CA) containing a beta-lactamase reporter gene under control of the Endoplasmic reticulum Stress Response Element (ESRE) was used to screen Tox21 10K compound library.
Tox21 Assay Protocol Summary:
ESRE-bla HeLa cells were dispensed at 1,500 cells/6 uL of assay medium per well into black wall/clear-bottom 1536-well plates using a Multidrop Combi (ThermoFisher Scientific, Waltham, MA) dispenser. After the assay plates were incubated at 37 C and 5% CO2 for an overnight, 23 nL of compounds dissolved in DMSO, positive controls or DMSO only was transferred to the assay plate by a Pintool station (Kalypsys, San Diego, CA). The assay plates were incubated at 37 C and 5% CO2 for 5 hr. One uL of LiveBLAzer B/G FRET substrate (Life Technologies) was added using a Flying Reagent Dispenser (Aurora Discovery, San Diego, CA) and the plates were incubated at room temperature for 2 hr. Fluorescence intensity (405 nm excitation, 460 nm and 530 nm emissions) was measured using an Envision plate reader (PerkinElmer, Shelton, CT).
For `C/C=C/C=C/CO`, the “activation” value is -5.02%.
With `C[C@H]1C[C@H]2[C@@H]3CCC4=CC(=O)C=C[C@]4(C)[C@@]3(Cl)[C@@H](O)C[C@]2(C)[C@@]1(O)C(=O)CO`, the “activation” value was -6.42%.
For the molecule `CO[C@@H]1[C@H](OC(=O)/C=C/C=C/C=C/C=C/C(=O)O)CC[C@]2(CO2)[C@H]1[C@@]1(C)O[C@@H]1CC=C(C)C`, the “activation” value was -3.73%.
As to `CN(C)c1ccc(C(c2ccccc2)c2ccc(N(C)C)cc2)cc1`, the “activation” value is 1.23%.
As to `COC(=O)c1ccc(I)cc1S(=O)(=O)NC(=O)Nc1nc(C)nc(OC)n1`, the “activation” value was 1.87%.
Same read-out and setting: the result for `CC(COCCO)OCCO` (stereo not given) reads 3.54%; that for `COc1ccc(S(=O)(=O)N2C(=O)[C@@](c3ccccc3OC)(N3C[C@H](O)C[C@H]3C(=O)N(C)C)c3cc(Cl)ccc32)c(OC)c1`, -9.87%.
In the case of `Nc1ncn([C@H]2C[C@H](O)[C@@H](CO)O2)c(=O)n1`, the “activation” value was 0.582%.
Take `CCN(CC)CCNc1ccc(CNC=O)c2sc3ccc(OC)cc3c(=O)c12`: the “activation” value was -3.91%.
Same read-out and setting: the result for `O=C(O)C1(C(=O)Nc2ccc(Cl)cc2Cl)CC1` reads -5.17%.
The same measure, in the same setting: the result for `CCCCc1ncc(/C=C(\Cc2cccs2)C(=O)O)n1Cc1ccc(C(=O)O)cc1` reads 3.58%; that for `CC1=CCCC(C)(C)C12CCC(C)O2` (stereo not given), -0.649%.
In the case of `COc1cc2c(cc1OC)C(C(C(=O)N(CCc1ccc(OC)c(OC)c1OC)CCc1ccc(OC)c(OC)c1OC)c1ccccc1)=NCC2` (stereo not given), the “activation” value is -6.12%.
Still for that read-out and setting: the result for `CCNc1cc(O)ccc1C` reads 0.797%; that for `Cc1oc(-c2ccccc2)nc1CCOc1cccc2c1ccn2CCC(=O)O`, -3.92%; that for `CCOC(=O)c1cccnc1`, 2.53%.
Still for that read-out and setting: the result for `OC(CN1CCC(Cc2ccc(F)cc2)CC1)c1ccc(Cl)cc1` (stereo not given) reads 1.48%; that for `CCC(Cl)CCC(Cl)C(Cl)CC(Cl)C(Cl)C(Cl)CCl` (stereo not given), 0.417%; that for `NCC(=O)O`, -0.0283% [at 28.5 µM].
On the same count and under the same terms, the figure for `Nc1ccc(N)c2c1C(=O)c1ccccc1C2=O` is -0.384%; for `CCCOC(C(=O)OC1CCN(C)CC1)(c1ccccc1)c1ccccc1` it is 0.448%.
As for `NCc1ccccc1Sc1ccccc1CO`, the “activation” value is 1.65%.
For `CCCCOC(=O)CCCCCCCC(=O)OCCCC`, the “activation” value was -2.26%.
The same measure, in the same setting: the result for `CCCCC1=NC2(CCCC2)C(=O)N1Cc1ccc(-c2ccccc2-c2nn[nH]n2)cc1` reads -0.0819%; that for `CN(C)CCCN1c2ccccc2Sc2ccccc21`, -3.82%.
Same read-out and setting: the figure for `O=C(Cl)c1cc(C(=O)Cl)cc(C(=O)Cl)c1` is -6.67%; for `CN(C)CCN(Cc1ccc(Cl)cc1)c1ccccn1` it is -0.5%.
On the same count and under the same terms, the result for `c1ccc(C(O[C@H]2CCCN(CCc3ccc4c(c3)OCO4)C2)c2ccccc2)cc1` reads 1.5%; that for `Nc1c(CC(=O)O)cccc1C(=O)c1ccc(Br)cc1`, -2.2%.
`C=CC(=O)OCCOCCOC(=O)C=C`: the “activation” value is -8.29% [at 78.8 µM].
For `COC(=O)C1=C(C)NC(COC(N)=O)=C(C(=O)OC(C)C)C1c1cccc(Cl)c1Cl` (stereo not given), the Potency was 21.3 µM (active).
For the molecule `CC(=O)NO`, the “activation” value was -2.13%.
`CCCCC(=O)OCC(=O)[C@H]1[C@H](C)C[C@H]2[C@@H]3C[C@H](F)C4=CC(=O)C=C[C@]4(C)[C@@]3(F)[C@@H](O)C[C@@]21C`: the “activation” value was -0.211%.
In the case of `c1ccc(CNCCNCc2ccccc2)cc1`, the “activation” value is 0.71%.
Turning to `CN(C)c1ccc(CCO)cc1`, the “activation” value is -0.307%.
In the case of `O=S(c1cc(Cl)cc(Cl)c1O)c1cc(Cl)cc(Cl)c1O`, the “activation” value was -0.922%.
As to `CCCCC(CC)COC(=O)CCCCCCCCC(=O)OCC(CC)CCCC` (stereo not given), the “activation” value was 0.533%.
With `CCO[C@H](Cc1ccc(OCCc2ccc(OS(C)(=O)=O)cc2)cc1)C(=O)O`, the “activation” value was -0.406%.
Same read-out and setting: the result for `O=C(c1ccc(F)cc1)C1CCN(CCn2c(=S)[nH]c3ccccc3c2=O)CC1` reads -0.737%; that for `CCCCCCCN`, 1.77% [at 78.8 µM].
